Source: PubChem
In the library only some 21% were active in any assay of this set; here they are far more common.
Pf growth 48h: P. falciparum growth inhibition at 48 hours (one generation) | P. falciparum luciferase growth in erythrocytes, 48 h | Potency, µM (titrated, usually from 28.7 µM), inactives show at the highest dose activity change, negative = inhibition, actives largely listed as inhibitors | 310,000 compounds, 5.9% hits | AID 504832; also: potency is read from the fitted curve at half-maximal effect; % is scaled to controls: 0 for no effect and ±100 for the full control effect
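Compounds are pin-transferred into medium, infected erythrocytes (2% hematocrit, 0.1% parasitemia final) are added, and plates sit one parasite generation at 37 C in 5% CO2. Detection reagent is then added and luminescence measured.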
CHX counter: affects cycloheximide protein synthesis inhibition readout, counter-screen | cell reporter, cycloheximide protein synthesis inhibition counterscreen | max response, % | 300,000 compounds, 12% hits | AID 2314; in the data active = max response mostly above about 13%, no sharp cut-off; inactive = mostly below about 14%; also: read at 38.3 µM for the half of the compounds with a filed dose; 0% is about no effect
HCV inh: blocks hepatitis C virus. Huh7.5.1 HCVcc-Cre infection, luciferase reporter, 44 h. Potency, µM (titrated, usually from 41.8 µM), for inactives: at the top dose activity change, negative = inhibition, most hits filed as inhibitors. 340,000 compounds, 3.4% hits; also: potency is read from the fitted curve at half-maximal effect; % is scaled to controls: 0 for no effect and ±100 for the full control effect
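HCVcc-Cre virus at an moi near 0.5 was added right after compound to cells cultured 4 h from seeding (1,000 cells/well). Luciferase activity was determined 44 h later, 15 min after substrate addition at RT.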
Shiga toxin inh: blocks Shiga toxin action in Vero cells | Vero cells, Shiga toxin protein synthesis inhibition reporter | inhibition, % at 38.7 µM | 290,000 compounds, 9.2% hits | AID 2315; in the data active = inhibition mostly above about 28%, no sharp cut-off; inactive = mostly below about 43%; also: 0% is about no effect
HCMV inh: blocks human cytomegalovirus replication; HFF cells, HCMV-luciferase reporter, 72 h; active compounds read low; activity change, negative = inhibition, % at 57.5 µM; 410,000 compounds, 4.5% hits; in the data active = activity change below about -60%; inconclusive = no clear call, values can overlap the other calls; inactive = above about -39%; also: % is scaled to controls: 0 for no effect and ±100 for the full control effect
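Compounds were evaluated in HFFs infected with an HCMV luciferase reporter virus (MOI 1 PFU/cell). Luciferase in lysates collected 72 h post infection served as the replication measure.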
Pf growth 96h: inhibits malaria parasite growth, 96 h | 320,000 compounds, 6.9% hits | Potency, µM (series often up to 28.7 µM), inactives show top-dose activity change, negative = inhibition, hits mostly inhibitors | P. falciparum luciferase reporter growth, 96 h; also: potency is read from the fitted curve at half-maximal effect; % is scaled to controls: 0 for no effect and ±100 for the full control effect
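Luminescence readout: decreased luciferase signal marks inhibited growth of reporter-expressing P. falciparum in infected red cells (2% hematocrit, 0.05% parasitemia final), exposed to compound two generations (96 h, 37 C, 5% CO2).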
Active calls of the source: *; i = inactive; ? = inconclusive; · = no result shown; [ ] = another dose, or the depositor's remark. Unless noted, calls follow the shape of the dose curve; as a rule, active = well fitted inhibition curve with a large enough effect; inconclusive = small, poorly fitted or top-dose-only effect, or another doubt; inactive = no such curve, though single readings can be large or run the other way.

SMILES | Pf growth 48h | CHX counter | HCV inh | Shiga toxin inh | HCMV inh | Pf growth 96h
CCOC(=O)C1(Cc2cccc(OC)c2)CCCN(Cc2nccn2CC)C1 (stereo not drawn) | ? | -3.2 | -3.7% | -4.1 | -20.5 | 11.7µM*
CCOC(=O)COc1cc(N)c(Cl)cc1Cl | -28.2% | 27.0* | ? | 14.9 | -38.5 | 30.7%
CC(Oc1ccc2c(-c3ccccc3)cc(=O)oc2c1)C(=O)O (stereo not drawn) | 31.0% | -5.2 | 10.4% | -8.5 | 23.6 | 35.2%
Cc1ccccc1CSCC(=O)NCCSc1ccccn1 | 11.8% | 22.4* | 0.9% | 33.1 | -18.0 | -10.3%
O=C(Nc1ccccc1)c1ccc(NCc2ccco2)c(S(=O)(=O)N2CCOCC2)c1 | ? | 10.0* | 1.4% | 15.8 | -2.7 | 23.1%
CCOc1ccccc1NC(=O)c1ccc2c(O)c(S(=O)(=O)c3ccccc3)c(=O)[nH]c2c1 | · | · | · | · | -10.8 | ·
C[C@H](C[C@H](N)C(=O)O)C(=O)O | · | -5.0 | · | -5.3 | · | ·
N#Cc1c(N)nc2c(c1-c1cccnc1)CCCCC2 | ? | -2.0 | -16.3% | -8.2 | -62.5* | ·
Cc1ccc(C2=NN(C(=O)CCl)C(c3cccs3)C2)o1 (stereo not drawn) | 3.7µM* | 23.3* | ? | 5.6 | -100.1* | 2.08µM*
OC1(c2cccs2)CN(c2ccc(Cl)cc2)C2=[N+]1CCCC2 (stereo not drawn) | ? | -5.2 | -26.6% | -10.0 | 36.1 | ?
Cc1ccc(/C=N/N2CCN(c3ccccn3)CC2)cc1 | 85.7% | 47.1* | 3.6% | 63.7* | -27.6 | 68.1%
CCOC(=O)c1cc2nc(-c3ccccc3)cc(C)n2n1 | 5.0% | -3.4 | ? | · | 0.1 | ?
CCn1c(SCc2ccc(F)cc2)nnc1C1CCN(S(=O)(=O)c2ccc(OC)cc2)CC1 | 11.7µM* | -0.5 | ? | -1.8 | 9.1 | 8.28µM*
COc1ccc(C2=NCCn3c2c2ccc(OC)cc2[n+]3[O-])cc1 | · | · | · | · | 31.9 | ·
c1ccc(CSc2nnc(Cc3ccccn3)o2)cc1 | 29.2% | 25.2* | -1.4% | 45.7 | 0.0 | ·
O=C(CSc1nc2c(c(=O)[nH]1)CCC2)Nc1ccccc1C(F)(F)F | · | · | · | · | 3.0 | ·
COC(=O)C1CCN(Cc2ccc(OCCCN3CCN(c4ccc([N+](=O)[O-])cc4)CC3)cc2)CC1 | 2.33µM* | -1.6 | ? | 20.0 | -31.8 | 10.4µM*
O=C(Nc1cccc(F)c1)Nc1nnc([C@@H]2O[C@H](CO)[C@@H](O)[C@H]2O)s1 | · | · | · | · | 2.9 | ·
Cc1ccccc1-n1nc(CO)c(C(=O)NCC(c2ccccc2)c2ccccc2)n1 | · | · | · | · | -86.3* | ·
Cc1c(Cl)c([N+](=O)[O-])nn1CC(=O)N1CCN(C23CC4CC(CC(C4)C2)C3)CC1 | 11.7µM* | -0.1 | ? | -10.2 | ? | 2.0%
CNC(=S)NC1CC2CCCC(C1)N2Cc1ccco1 (stereo not drawn) | 12.5% | 4.5 | 3.9% | -2.3 | -7.5 | 33.5%
Cc1ccc(NC(=O)CSc2ccc(-c3ccco3)nn2)cc1 | 10.2% | 8.7 | ? | 10.9 | 9.3 | 13.0%
Cc1cc(C)c(NC(=O)CN(C)CC(=O)N(C)CC(=O)Nc2c(Cl)cccc2Cl)c(C)c1 | -17.8% | · | 6.2% | · | -17.1 | ?
CCN(CC)P(=O)(Nc1ccc([N+](=O)[O-])cc1)c1c(C)nn(CCC#N)c1NC(=O)c1ccc(Cl)cc1Cl (stereo not drawn) | 7.38µM* | 2.3 | -9.1% | -4.6 | -32.1 | 7.38µM*
Cc1cccc(Cn2nc(-n3cccc3)c3c(C)cc(C)nc32)c1 | 0.1% | 9.2 | ? | 23.2 | ? | ?
CC12CN3CC(C)(CN(C1)C3c1cc3ccccc3[nH]1)C2=O (stereo not drawn) | 22.0% | -2.6 | 16.4% | -5.8 | -7.0 | 1.04µM*
Cn1cccc1/C=N/N1CCN(c2ccccn2)CC1 | 45.0% | 37.6* | 0.1% | 61.3* | -17.4 | 25.1%
